# HepG2 viability: qHTS for Inhibitors of TGF-b: Cytotox Counterscreen. HepG2 CAGA-GFP viability, ATP luminescence, 18 h. Potency, µM (highest dose often 46.1 µM), without a hit: top-dose activity change, negative = cytotoxicity, actives largely listed as cytotoxic. hit rate 0.76% among 410,000. AID 588856, 2011
#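 CellTiter-Glo luminescence gave cytotoxicity after 18 hours at 37 degrees C. The cells were HepG2 CAGA-GFP in 1% FBS DMEM, stimulated with 500 pg/mL TGF-beta after compound addition. %Activity was normalised to no-cell wells (complete cell-killing) and DMSO (no toxicity), and curves were fitted and classified.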
# A549 viability: Nrf2 qHTS screen for inhibitors: counterscreen for cytotoxicity; A549 ARE-Fluc cells, CellTiter-Fluor viability, 18-24 h; Potency, µM (series often up to 46 µM), inactives show top-dose activity change, negative = cytotoxicity, actives largely listed as inhibitors; hit rate 0.16% among 390,000; further: on the % scale 0 is the no-effect control and ±100 the full control effect
#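 A549 ARE_Fluc cells in 5% FBS OPTI-MEM were exposed to compounds in concentration-response for 18-24 h at 37 deg C. Viability was read by CellTiter-Fluor fluorescence (Ex 405/Em 525) after 30 min, before the luciferase read.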
# S2 tox: Viability Counterscreen for Primary qHTS for Inhibitors of ATXN expression; hit rate 0.49% among 400,000; S2 cells (HEK-293 line with an ATXN2-luciferase reporter) viability, CellTiter-Fluor protease fluorescence, 24 h; Potency, µM (top dose mostly 56.7 µM), usual class: cytotoxic; further: nearly all actives have a fitted effect of over 40% in size
# Nrf2 block: Nrf2 qHTS screen for inhibitors. A549 ARE-Fluc reporter, luciferase luminescence, 18-24 h. Potency, µM (titrated, usually from 46 µM), for the others: at the highest dose activity change, negative = inhibition, usual class: inhibitors. hit rate 2.1% among 360,000; further: on the % scale 0 is the no-effect control and ±100 the full control effect; nearly all actives have a fitted effect of over 60% in size
#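 In this cell-based qHTS, ARE-driven firefly luciferase in A549 cells reports Nrf2 activity; the luminescent signal after BugLite lysis is the measured value, with a prior CellTiter-Fluor read for cell health.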
# ATXN2 expr inh: Primary qHTS for Inhibitors of ATXN expression | HEK-293 ATXN2-luciferase reporter, luminescence, 24 h | hit rate 0.72% among 360,000 | Potency, µM (top dose mostly 57 µM), for inactives: top-dose activity change, negative = inhibition, hits mostly inhibitors; further: on the % scale 0 is the no-effect control and ±100 the full control effect; nearly all actives have a fitted effect of over 55% in size
#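 ATXN2-luciferase reporter cells (luciferase flanked by upstream and downstream ATXN2 gene portions) were treated 24 h at 37 °C with compounds at up to 57 uM. SteadyGlo luminescence gave expression; GF-AFC fluorescence gave viability.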
# TGFb inhibitor: qHTS for Inhibitors of TGF-b; HepG2 CAGA-GFP TGF-b/SMAD3 reporter, GFP fluorescence, 18 h; TGF-beta stimulated, 500 pg/mL final; Potency, µM (titrated, usually from 46.1 µM), for inactives: at the top dose activity, negative = inhibition, most hits filed as inhibitors; hit rate 1.2% among 410,000; further: on the % scale 0 is the no-effect control and ±100 the full control effect; nearly all actives have a fitted effect of over 65% in size
#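 Inhibition was scored as loss of TGF-beta-induced (500 pg/mL final, 18 hours, 37 degrees C) GFP in HEPG2 cells carrying a CAGA-GFP reporter, in DMEM with 1% FBS. Well GFP was summed per cell; Activity was normalised to unstimulated and stimulated DMSO wells, then concentration-response fitting.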
# * = called active by the depositor; i = inactive; ? = inconclusive; . = no result shown; ! = not active in a repeat; [ ] = dose if it differs, or a comment. A selection: hits, their analogues and other compounds. The true share with any hit is near 3.8%. The call rests on the fitted dose curve; in most records, active means well fitted curve in the direction sought with a large enough effect; inconclusive means small, poorly fitted or top-dose-only effect, or another doubt; inactive means no such curve, though single readings can be large; an effect the other way counts as inactive or inconclusive. Potency means the concentration at half of the fitted maximal effect.
SMILES,HepG2 viability,A549 viability,S2 tox,Nrf2 block,ATXN2 expr inh,TGFb inhibitor
Cc1ccccc1-n1c(SCC(=O)N/N=C/c2c(C)nn(-c3ccccc3)c2C)nc2ccccc2c1=O,7%,?,?,?,-19%,?
NC(=NCCc1c[nH]c2ccccc12)NS(=O)(=O)c1ccc2ccccc2c1,-28%,?,i,16µM*,0%,?
COc1ccccc1OCC(=O)N(Cc1nc(-c2ccccc2)no1)C(C)C,-15%,-12%,i,13µM*,?,17%
Cc1cc(Cl)ccc1Oc1nccc(N(C)C)c1C#N,5%,-17%,i,23µM*,4%,-2%
C[C@H]1CN([C@@H](C)CO)C(=O)c2cc(Br)cnc2O[C@H]1CN(C)C(=O)Cc1ccccn1,7%,.,?,.,9%,13%
O=C(c1ccccc1)N1N=C(C(F)(F)F)CC1(O)c1ccccc1O (stereo unspecified),7.1µM*,-14%,?,?,.,8.9µM*
CC(=O)Nc1ccc(-c2csc(N/N=C(/C)c3ccccc3)n2)cc1,-5%,-4%,i,9%,-7%,-2%
O=Cc1ccsc1B(O)O,17%,7%,.,?,.,28%
COc1ccc(C)cc1Nc1c2c(nc3ccccc13)CCC2,-17%,4%,6.3µM*!,?,?,7.9µM*
O=C(CCCCN1CCCCC1)c1ccccc1,-20%,2%,i,11%,-1%,0%
c1ccc(-c2nc(NCCCn3ccnc3)c3oc4ccccc4c3n2)cc1,20µM*,?,?,?,?,?
CCOC(=O)N1CCN(S(=O)(=O)c2c(C(=O)N3CCCCC3)c(C)n(C)c2C)CC1,-18%,-2%,i,-10%,12%,-5%
CN(CCNC(=O)c1c[nH]c2c1ccc1ccccc12)CCNC(=O)c1c[nH]c2c1ccc1ccccc12,-103%,-11%,35µM*,?,?,13µM*
Cc1cccc(OCC(=O)NNC(=O)c2cc3ccccc3oc2=O)c1,3.2µM*,-7%,i,.,9%,?
CCCS(=O)(=O)NC(=O)C1(C)CCN(C(=O)COc2ccccc2)C1 (stereo unspecified),0%,.,i,.,0%,23%
COc1ccc2sc(-c3ccccc3OC)c(-c3ccc(SC)cc3)c2c1,.,.,i,.,16%,.
CCOC(=O)c1[nH]c(C)c(CCC(=O)Nc2cc(Cl)c(OC)cc2OC)c1C,-15%,14%,i,.,-12%,-19%
COc1cc(/C=C/CNC[C@H]2O[C@@H](n3ccc(=O)[nH]c3=O)[C@H](O)[C@@H]2O)ccc1O,-3%,-1%,i,4%,4%,-10%
CCOc1ccc(NC(=O)CN(C)C(=O)c2cc3c(s2)CCC3)cc1OCC,-12%,.,i,.,.,-4%
COc1cccc(OCC(O)CN2CCC(CN3C(=O)c4cccc5cccc(c45)C3=O)CC2)c1 (stereo unspecified),14µM*,?,?,20%,?,?
Cc1cc(C)cc(N(CCC#N)C(=O)CSC2=Nc3ccccc3C3CC=NN23)c1 (stereo unspecified),-5%,?,i,23µM*,-8%,?
COc1ccc(C2C(C(=O)Nc3ccccc3)=C(C)Nc3nc(-c4ccc(Cl)cc4)nn32)cc1 (stereo unspecified),-31%,-16%,i,?,-31%,-5%
COc1ccc(CCNC(=S)Nc2ccc(C(C)C)cc2)cc1,-72%,8%,i,-6%,.,16µM*
Cc1cc2oc(=O)cc(-c3ccccc3)c2c(C)c1-c1ccc(C#N)cc1,-28%,4%,i,?,-12%,-26%

# Source: PubChem
